Experiment [1] in a line: NCI Yeast Anticancer Drug Screen. Data for the rad50 strain (AID 155).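 Also: 0% = growth of vehicle-only cultures of the same strain.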 The note with it: S. cerevisiae rad50 strain growth inhibition; at 50.0 µM; hits give high values. In a few lines:
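Cells are treated with compound, grown, and their growth is then scored against vehicle-only cultures of the same repair-deficient yeast strain.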

The nature of experiment [2]: NCI Yeast Anticancer Drug Screen. Data for the mec2-1 strain (AID 157). The note with it: S. cerevisiae mec2-1 strain, at 50.0 µM, hits give high values. In a few lines: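 Yeast mec2-1 mutant treated with compound. Readout: growth inhibition vs vehicle controls.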
Experiment [3] is described as follows: NCI Yeast Anticancer Drug Screen. Data for the sgs1 mgt1 strain (AID 161).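 Also: 0% = growth of cultures given vehicle only.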 The note with it: S. cerevisiae sgs1 mgt1 strain, at 50.0 µM, hits give high values. The method, boiled down:
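Mutant yeast exposed to compound; growth scored against vehicle-only wells.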

Experiment [4] in a line: NCI Yeast Anticancer Drug Screen. Data for the cln2 rad14 strain (AID 165).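 Also: 0% = growth equal to vehicle treated cultures.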 The note with it: S. cerevisiae cln2 rad14 strain, at 50.0 µM, hits give high values. In a few lines: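 cln2 rad14 yeast strain; compound exposure; growth inhibition read vs vehicle controls.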
Experiment [5] can be described thus: NCI Yeast Anticancer Drug Screen. Data for the bub3 strain (AID 167). The following applies: S. cerevisiae bub3 mutant strain, at 50.0 µM, hits give high values. In a few lines:
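Part of a panel of yeast mutants defective in DNA damage repair or cell cycle regulation. Each strain is grown with compound, and inhibition is calculated relative to solvent-treated cultures.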

Experiment [6] is described as follows: NCI Yeast Anticancer Drug Screen. Data for the mlh1 rad18 strain (AID 175). The following applies: S. cerevisiae mlh1 rad18 strain growth inhibition; at 50.0 µM; hits give high values. The method, boiled down:
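Yeast w/ defined DNA-repair lesions; compound exposure; growth vs vehicle controls → % inhibition.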

SMILES strings stand for the structures. About 79,000 compounds went through this panel and 15% of them were active in at least one assay; those are over-represented in the sample as a whole. Unmarked numbers belong to inactive results. The source made the active and inactive calls. Rule as the data show it: active = growth inhibition above about 70%; inactive = the rest.

This note sets out measurements from PubChem BioAssay (NCI).

Regarding `COc1cccc(NC(=O)/C(CS(=O)(=O)CCC(C(C)=O)C(C)=O)=N\NC(C)(C)C)c1`, the growth inhibition is 11.7% in experiment [1]; 0.7% in experiment [2]; -20.8% in experiment [3]; -21.9% in experiment [4]; 1.3% in experiment [5]; 7.1% in experiment [6].
With `CCOC(=O)Cn1c(=O)c(-c2ccccc2NC(C)=O)nc2ccccc21`, the growth inhibition in experiment [1] was -12.3%; in experiment [2], -3.65%; in experiment [3], -7.9%; in experiment [4], -6.1%; in experiment [5], 0.4%; in experiment [6], -14.1%.
`O=S(=O)(O)Cc1ccc(CS(=O)(=O)O)cc1`: the growth inhibition in experiment [1] is 14.7%; in experiment [2], -2.1%; in experiment [3], -1.3%; in experiment [4], -56.4%; in experiment [5], -3.8%; in experiment [6], -17%.
For the compound `CCOC(=O)C(NC(=O)OC(C)(C)C)C(=O)OCC`, the growth inhibition was -43.2% in experiment [1]; -90.8% in experiment [2]; -33.1% in experiment [3]; -28.9% in experiment [4]; 2.6% in experiment [5]; -27.4% in experiment [6].
For the compound `Cc1ncc(N)nc1C`, the growth inhibition in experiment [1] was -5.25%; in experiment [2], -15.8%; in experiment [3], -26.5%; in experiment [4], -35.5%; in experiment [5] it was -22.6%; in experiment [6], -43%.
Take `Clc1ccc2nsnc2c1`: the growth inhibition in experiment [1] is 14.2%; in experiment [2], -12.8%; in experiment [3], 24.9%; in experiment [4] it was 16.8%; in experiment [5], 18.9%; in experiment [6], 35%.
With `Nc1ccc(N=Nc2ccncc2)c2ccccc12`, the growth inhibition in experiment [1] is 31.7%; in experiment [2], 22.5%; in experiment [3] it was 4.1%; in experiment [4], -15.1%; in experiment [5], 28%; in experiment [6] it was 19.7%.
As to `Cc1cc(NC(=O)NC(=O)c2ccccc2NC(=O)CN)ccc1Oc1ncc(Br)cn1`, the growth inhibition is 6% in experiment [1]; -13.8% in experiment [2]; 40.3% in experiment [3]; 11.4% in experiment [4]; 15.1% in experiment [5]; -43.5% in experiment [6].
`COc1ccc(CCN=C2CCC(C(=O)NCCc3ccc(OC)c(OC)c3)N2)cc1OC` (stereo unspecified): the growth inhibition in experiment [1] is -12.9%; in experiment [2], -18.9%; in experiment [3], 2.6%; in experiment [4] it was -1.3%; in experiment [5] it was -20.5%; in experiment [6], -4.25%.
`CC(C)(C)C1COC(c2ccccc2)(c2ccccc2)C1` (stereo unspecified): the growth inhibition in experiment [1] was -24.6%; in experiment [2], -1.55%; in experiment [3], 8.7%; in experiment [4] it was -26.5%; in experiment [5], -2.4%; in experiment [6], -15.3%.
On to `Cc1cc(C(=O)O)ccc1C(=O)O`, for which the growth inhibition in experiment [1] is -13.8%; in experiment [2] it was -31.6%; in experiment [3] it was -1.95%; in experiment [4], -39.4%; in experiment [5], -20.4%; in experiment [6], -25.1%.
For the compound `CCCCCCCSCC1OC(n2cnc3c(N)ncnc32)C(O)C1O` (stereo unspecified), the growth inhibition was 3.35% in experiment [1]; 11.1% in experiment [2]; 11.4% in experiment [3]; 5.5% in experiment [4]; 3.1% in experiment [5]; 9.3% in experiment [6].
`Cc1ccc(C(N)=Nc2ccccc2)cc1`: the growth inhibition was 0.65% in experiment [1]; 0% in experiment [2]; -0.3% in experiment [3]; -2.85% in experiment [4]; 3.3% in experiment [5]; 23.4% in experiment [6].
For the compound `Clc1cc2nnn(C3CCCCO3)c2cc1Cl` (stereo unspecified), the growth inhibition in experiment [1] was 9.75%; in experiment [2], -3.05%; in experiment [3], -23.4%; in experiment [4] it was -12.3%; in experiment [5], -0.9%; in experiment [6], 14.4%.
For `CC(O)C(NC(=O)Nc1ncnc2nc[nH]c12)C(=O)O` (stereo unspecified), the growth inhibition in experiment [1] is 8.8%; in experiment [2] it was 4.3%; in experiment [3] it was -2%; in experiment [4], 7.75%; in experiment [5], -14.2%; in experiment [6], 16.9%.
For the compound `CCCCN(CCCC)CC(C)O` (stereo unspecified), the growth inhibition in experiment [1] is -21.8%; in experiment [2] it was -35.8%; in experiment [3] it was -22.4%; in experiment [4], 16.9%; in experiment [5] it was -12.9%; in experiment [6] it was -18.6%.
Turning to `O=C(O)c1ccc(C2C(=O)N[C@@H]3CCC[C@H]23)cc1` (stereo partly specified), the growth inhibition was -33% in experiment [1]; -5.75% in experiment [2]; -22.1% in experiment [3]; 6.05% in experiment [4]; -12.9% in experiment [5]; -32.1% in experiment [6].
On to `CC(C)[C@@H]1NC(=O)[C@@H]2N=C(O[C@H]2C)[C@H](C(C)C)NC(=O)C2N=C1O[C@H]2C`, for which the growth inhibition in experiment [1] was 11%; in experiment [2], 4.75%; in experiment [3] it was 2.15%; in experiment [4] it was 9.45%; in experiment [5], 10.3%; in experiment [6], -34.1%.
Regarding `CCOC(=O)C(Nc1cc([N+](=O)[O-])ccc1C(=O)OC)(OC)C(=O)OCC`, the growth inhibition was 13.2% in experiment [1]; 15.4% in experiment [2]; 34.1% in experiment [3]; 0.95% in experiment [4]; 1.15% in experiment [5]; 27.4% in experiment [6].
Take `Cc1ccn2c(CCc3nnc4cc(C)ccn34)nnc2c1`: the growth inhibition in experiment [1] is -1.4%; in experiment [2] it was -33.4%; in experiment [3], -42.4%; in experiment [4], 0.4%; in experiment [5] it was -26.1%; in experiment [6] it was 12.3%.
Turning to `Cc1ccc(N=C=C(c2ccc(Cl)cc2)c2ccc(Cl)cc2)cc1`, the growth inhibition is 73.2% (active) in experiment [1]; 64.4% in experiment [2]; 70.8% (active) in experiment [3]; 60.2% in experiment [4]; 59.6% in experiment [5]; 77.2% (active) in experiment [6].
